Here are results for 30 compounds from PubChem BioAssay (EPA / NIEHS).

Test [1] in a line: CCTE_Shafer_MEA_dev_AB: CCTE's Alamar Blue Assay for Cytotoxicity in the Neural Network Formation Assay, Shafer Lab (AID 2284083; active = hit-call score of the fitted dose curve at least 0.9, where 1 is the maximum;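 also: resazurin reduction fluorescence as viability of cultured neurons; twelve days of exposure from plating with re-dosing on DIV 5 and 9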). In a few lines:
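Rat cortical primary cultures, 1.5 x 10^5 cells/well on MEA; continuous compound exposure over 12 days of network development, re-dosed with full medium change DIV 5 and 9. Alamar Blue fluorescence; loss of signal = cytotoxicity vs DMSO baseline.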
On the technique in general: Alamar Blue is a resazurin reagent that responds to reducing activity.

Test [2] is described as follows: CCTE_Shafer_MEA_dev_mutual_information_norm: CCTE's Neural Network Formation Assay for Mutual Information Normalization, Shafer Lab (AID 2284091).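 As to AC50: mutual information between electrodes summarised as area under curve across four recording days; potency is for a decrease in mutual information relative to DMSO.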 In a few lines:
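Exposure of primary rat cortical neurons began at plating and ran to DIV 12, with full media and treatment renewal after DIV 5 and 9 recordings. Mutual information AUC (DIV 5–12) was analysed for loss versus DMSO.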

Test [3] can be described thus: CCTE_Shafer_MEA_dev_correlation_coefficient_mean: CCTE's Neural Network Formation Assay for Mean Correlation Coefficient, Shafer Lab (AID 2284093).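 As to AC50: well mean pairwise spike train correlation integrated as AUC over recording days 5 to 12; potency fitted for loss of correlation relative to DMSO vehicle wells.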 In a few lines:
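Rat cortical cultures, 1.5 x 10^5 cells/well, dosed from day 0 for 12 days. Spontaneous spikes recorded DIV 5/7/9/12; electrode-pair correlation coefficients averaged, AUC taken. Fit in loss direction vs DMSO.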

The nature of test [4]: CCTE_Shafer_MEA_acute_LDH: CCTE's Lactate Dehydrogenase Assay for Cytotoxicity in the Neural Acute Assay, Shafer Lab (AID 2284086; active = hit-call score of the fitted dose curve at least 0.9, where 1 is the maximum;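 also: active means LDH release rises above DMSO vehicle level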). The method in brief:
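Cytotoxicity readout: spectrophotometric LDH activity in supernatant of rat primary cortical neurons, post-plating day 13 or 15, sampled after 40 min compound exposure; signal gain relative to DMSO baseline.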

Test [5] is described as follows: CCTE_Mundy_HCI_Cortical_Synap_Neur_Matur_BPCount: CCTE's Synaptogenesis and Neurite Maturation Assay in rat cortical cells for Branch Point Count, Mundy Lab (AID 2284211). In a few lines:
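In this multiplexed morphology assay, cortical cells from rat receive chemicals at DIV 7 and are fixed at DIV 12, then immunostained and imaged; branch points are counted, with DMSO as baseline.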

Test [6] is described as follows: UKN2_HCS_IMR90_neural_migration: University of Konstanz (UKN) Leist Lab Neural Crest Cell Migration Assay in human induced IMR90 Pluripotent Stem Cells (UKN2) (AID 2284204). The conditions noted are these: actives raise or lower the signal. In a few lines: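 Using a 96-well stopper format with PLO/laminin/fibronectin coating, neural crest cells from iPSC migrate in cytokine-supplemented N2-S medium; after 24 h, chemicals are applied for a further 24 h, then cells are imaged after dye staining.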

Test [7] in a line: UKN4_HCS_LUHMES_neurite_outgrowth: University of Konstanz (UKN) Leist Lab Neurite Outgrowth Assay in human LUHMES cells (UKN4) (AID 2284206). Conditions: actives raise or lower the signal. The method in brief:
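Neurite area in dopaminergic-model LUHMES neurons is measured by high-content imaging of calcein-AM after 24 h treatment starting shortly after day-2 replating; Hoechst staining tracks viability.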

The nature of test [8]: IUF_NPC1b_proliferation_BrdU_72hr: Leibniz Research Institute for Environmental Medicine (IUF) 72-hour Neural Progenitor Cell Bromodeoxyuridine (BrdU) Proliferation Assay (NPC1b) (AID 2284207). The method in brief: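 Neural progenitor spheres of human fetal origin are treated for three days; BrdU added for the last 16 h is quantified by luminescence ELISA, with DMSO as baseline and EGF/FGF omission as positive control.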

A short description of test [9]: IUF_NPC1a_proliferation_area_72hr: Leibniz Research Institute for Environmental Medicine (IUF) 72-hour Neural Progenitor Cell Proliferation Area Assay (NPC1a) (AID 2284208). In a few lines: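 Single 0.25–0.35 mm human fetal neural progenitor spheres in proliferation medium with EGF and FGF, exposed 72 h from plating without renewal at 37C, pH 7.2-7.6. Sphere area growth measured by automated phase-contrast imaging, relative to DMSO.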

A short description of test [10]: IUF_NPC1_viability_72hr: Viability Assessment at 72 hours in the Leibniz Research Institute for Environmental Medicine (IUF) Neural Progenitor Cell Proliferation Assay (NPC1) (AID 2284209). The protocol: IUF_NPC1 is a cell-based, multiplexed assay that uses hNPC, a human primary neural progenitor cells, with measurements taken at 72 hours after chemical dosing in a 96-well plate. Human neural progenitor cells (hNPC) are generated from human fetal brain cortex at gestational week (GW) 16-19. Grown in suspension culture and under proliferative conditions (proliferation media and growth factors), these cells represent neural progenitor cell proliferation. In the NPC1 assay, hNPC's are exposed to the test compound for 72h. Cell proliferation is assessed as an increase in sphere area using automated phase contrast imaging and as incorporation of Bromodeoxyuridine (BrdU) during DNA synthesis using a luminescence-based cell proliferation ELISA. In parallel, the cell viability is assessed using an alamar blue viability assay and the cytotoxicity using a lactate dehydrogenase dependent membrane integrity assay.IUF_NPC1_viability_72hr is one of 4 assay components measured from the IUF_NPC1 assay. It is designed to measure cell viability assessed as mitochondria-dependent reduction of resazurin to resorufin using the alamar blue cell viability assay. Viability is measured as a fluorescence signal (relative fluorescence unit) in a multiplate reader. Data from the IUF_NPC1_viability component was analyzed at the endpoint IUF_NPC1_viability in the positive analysis fitting direction relative to DMSO as the negative control and baseline of activity. Using a type of viability reporter, gain or loss-of-signal activity can be used to understand viability effects.
After the cell expansion period, the cells are cultured for up to four weeks in which they are passaged every week. Between one to three days after passaging, depending on the size chosen for passaging, spheres at a size of 0.3 mm are used in the assay. For the assessment of neural progenitor cell proliferation, the spheres are plated in poly-Hema coated 96-well U-bottom plates filled with proliferation medium containing growth factors (EGF and FGF). One 0.25 - 0.35 mm big sphere is plated in the middle of each well. […]

SMILES strings stand for the structures. Values joined by “and” are separate entries in the source; they are usually repeats but may differ in a detail not shown here. Equal entries are not always repeated. Records with an inconclusive call do not appear. Where a structure was tested more than once in an assay, its records may differ in their call. Active and inactive are the calls of the source. The calls were made as follows, unless noted: active = hit-call score of the fitted dose curve at least 0.9, where 1 is the maximum; inactive = score below 0.9.

As usually defined, the AC50 is the midpoint of the concentration-response curve, whichever way the signal moves. Consider `CC[C@H](C)C(=O)O[C@H]1C[C@H](O)C=C2C=C[C@H](C)[C@H](CC[C@@H](O)C[C@@H](O)CC(=O)O)[C@H]21`, for which the AC50 is 2.43 µM (active) in test [1], 1.97 µM (active) in [2] and 4.32 µM (active) in [3].
`CCc1ccc(O)c(C(C)(C)C)c1`: the call in test [4] was inactive.
In the case of `FC(F)(F)COC(OCC(F)(F)F)OCC(F)(F)F`, the result in test [2] and in test [3] was inactive.
Turning to `OCCC(F)(F)C(F)(F)C(F)(F)C(F)(F)F`, the outcome in test [2] was inactive. Besides, in test [3], the AC50 was 3.75 µM (active).
`COc1cc2c(c(OC)c1OC)-c1ccc(OC)c(=O)cc1[C@@H](NC(C)=O)CC2`: the AC50 in [1] is 0.0232 µM (active); in test [2] it was 0.0238 µM (active); in [3], 0.0234 µM (active); in test [5], 0.0374 µM (active).
As for `CCN(CC)C(=S)SSC(=S)N(CC)CC`, the AC50 in [1] is 146 nM (active) and 58.6 nM (active); in [2] it was 94.3 nM (active) and 37.8 nM (active); in test [3], 110 nM (active) and 63.3 nM (active).
For the compound `OC(Cn1cncn1)(Cn1cncn1)c1ccc(F)cc1F`, the outcome in test [1], in [2], in test [3] and in test [5] was inactive.
On to `C[C@]12C=CC(=O)C=C1CC[C@H]1[C@@H]3C[C@@H](O)[C@](O)(C(=O)CO)[C@@]3(C)C[C@H](O)[C@@]12F`, for which the compound was classed as inactive in test [1] and in test [2]. The AC50 is 0.202 µM (active) in [3] and 2.18 µM (active) in test [5].
In the case of `CCCc1ccccc1`, the compound was classed as inactive in test [4].
As for `CCCCC(CC)C(=O)OCCOCCOCCOC(=O)C(CC)CCCC` (centres undefined), the compound was classed as inactive in test [4].
In the case of `CCOc1ccc2[nH]cc(C(=O)NCc3ccccc3)c(=O)c2n1`, the outcome in test [1], in test [2] and in test [3] was inactive.
In the case of `OC(CCl)CCl`, in test [4], the call was inactive.
Still for that read-out and setting: the value for `C=CCc1cc(S(=O)(=O)c2ccc(O)c(CC=C)c2)ccc1O` was “inactive”.
`NC(=O)N1c2ccccc2C=Cc2ccccc21`: the compound was called inactive in test [2], in test [3], in test [6] and in test [5]. Further, the AC50 in [7] is 150 µM (active).
Turning to `O=C(Cl)C(F)(F)C(F)(F)C(F)(F)C(=O)Cl`, the call in [1], in test [2] and in test [3] was inactive.
On to `CC(C)C(=O)Nc1ccc([N+](=O)[O-])c(C(F)(F)F)c1`, for which the compound was called inactive in [4].
On the same count and under the same terms, with `O=S(=O)(O)c1ccc(N=Nc2c(O)ccc3cc(S(=O)(=O)O)ccc23)cc1` the entry was “inactive”.
`Cn1cc[nH]c1=S`: the outcome in test [1], in [2], in [3], in [8], in test [9] and in [10] was inactive. In addition, the result in [5] was inactive.
For the compound `OCc1ccccc1`, the compound was called inactive in test [4].
Take `Nc1ccn([C@@H]2O[C@H](CO)[C@@H](O)[C@@H]2O)c(=O)n1`: the AC50 was 18.5 µM (active) and 1.67 µM (active) in test [1]; 89.3 nM (active) and 97.6 nM (active) in test [2]; 89.9 nM (active) and 112 nM (active) in test [3]; 0.109 µM (active) in [9]; 0.191 µM (active) in test [10]; 7.42 µM (active) in test [5]. Moreover, the call in test [6], in [7], in test [8] and in test [5] was inactive.
On to `NCC(F)(F)C(F)(F)C(F)(F)C(F)(F)F`, for which the compound was called inactive in test [1], in test [2] and in [3].
Consider `Cn1c(=O)c2[nH]cnc2n(C)c1=O`, for which the outcome in [4] was inactive.
With `c1ccc2c(c1)-c1cccc3c1c-2cc1ccccc13`, the outcome in [1] and in test [3] was inactive. In addition, in [2], the AC50 was 1.35 µM (active).
Turning to `c1ccc(C(O[C@@H]2CCCN(CCc3ccc4c(c3)OCO4)C2)c2ccccc2)cc1`, the compound was classed as inactive in test [4].
Turning to `FC(F)(F)C(F)(F)C(F)(F)C(F)(F)C(F)(F)C(F)(F)I`, the result in test [2] and in test [3] was inactive.
On to `CCCC(CCC)C(=O)O`, for which the compound was called inactive in test [1], in test [2], in test [3], in test [6] and in [5]. Also, the AC50 is 7760 µM (active) in test [7], 1040 µM (active) in test [8] and 2090 µM (active) in test [10].
Turning to `NNC(=O)c1ccncc1`, the compound was classed as inactive in test [1], in test [2], in test [3] and in test [5].
With `COCc1nnc(-c2ccc[n+]([O-])c2)n1-c1c(Cl)c(Cl)cc2[nH]c(=O)c(=O)[nH]c12`, the compound was classed as inactive in [4].
Take `OC(O)(C(F)C(O)(O)C(F)(F)F)C(F)(F)F`: the result in test [1], in [2] and in test [3] was inactive. Besides, the AC50 in test [3] is 2.98 µM (active).
In the case of `c1ccc2cc3ccccc3cc2c1`, the call in test [4], in [2], in [3] and in test [5] was inactive.
